# Results: PubChem BioAssay (EPA / NIEHS)
# Records with an inconclusive call do not appear. Active and inactive are the calls of the source. Rule for the calls, unless noted: active = hit-call score of the fitted dose curve at least 0.9, where 1 is the maximum; inconclusive = response in the unintended direction; inactive = score below 0.9.
# What was measured:
# [1] = target: THRA (gene 7067) (UniProt P10827); assay: TOX21_TRA_COA_Agonist_Followup_ratio: Tox21 Thyroid Hormone Receptor alpha Agonism through Coactivator Recruitment Follow-Up Assay, Ratio (AID 2283948; active = hit-call score of the fitted dose curve at least 0.9, where 1 is the maximum; inactive = score below 0.9)
# Outline: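 First, compound was incubated with 2.5 nM GST-TRα LBD in 0.10% BSA. Next, 200 nM fluorescein-SRC-2 and 2 nM Tb-anti-GST antibody were added. Finally, the 520:495 nm ratio was normalized to DMSO and T3 controls.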
# [2] = target: THRB (gene 7068) (UniProt P10828); assay: TOX21_TRB_BLA_Agonist_Followup_ratio: Tox21 Thyroid Hormone Receptor beta Agonism Beta-lactamase (BLA) Follow-Up Assay, Ratio (AID 2283954)
# Outline: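 Agonist mode: compounds (11-point, triplicate) incubated 18 h with HEK293T cells carrying GAL4-DBD/human TRβ-LBD and UAS-β-lactamase. Blue/green (460/530 nm) FRET ratio read after 2 h CCF4-AM loading; CellTiter-Glo viability run in the same plates.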
# [3] = TOX21_TRB_BLA_Agonist_Followup_viability: Viability Assessment in the Tox21 Thyroid Hormone Receptor beta Agonism Beta-lactamase (BLA) Follow-Up Assay (AID 2283956)
# Outline: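 Viability was read as CellTiter-Glo luminescence in the same wells as the TRb-bla agonist read-out. HEK293T GAL4-TRb LBD cells were treated for 18 h (37C, 5% CO2) at 11 concentrations in triplicate. Fits were bidirectional versus DMSO baseline.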
# [4] = target: THRB (gene 7068) (UniProt P10828); assay: TOX21_TRB_COA_Agonist_Followup_ratio: Tox21 Thyroid Hormone Receptor beta Agonism through Coactivator Recruitment Follow-Up Assay, Ratio (AID 2283963; active = hit-call score of the fitted dose curve at least 0.9, where 1 is the maximum; inactive = score below 0.9)
# Outline: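 Agonism is measured as coactivator recruitment in a purified-protein TR-FRET format, using GST-TRβ LBD at 5.0 nM, fluorescein-SRC-2 peptide at 200 nM and Tb-labeled anti-GST antibody at 2 nM. Values are 520:495 nm ratios relative to DMSO (0%) and T3 (100%).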
# [5] = TOX21_TR_RXR_BLA_Agonist_Followup_viability: Viability Assessment in the Tox21 Thyroid Hormone Receptor beta Retinoid X Receptor alpha (RXRa) Agonism Beta-lactamase (BLA) Follow-Up Assay (AID 2283970)
# Outline: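 CellTiter-Glo ATP quantitation as viability read-out in RXRa-bla HEK293T cells (2,500/well, charcoal-stripped 2% FBS medium), 16h compound incubation at 37C. Loss of signal versus DMSO taken as cytotoxicity, analyzed by bidirectional curve fitting.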
# [6] = CEETOX_H295R_DOC_noMTC: CeeTox H295R High-throughput Steroidogenesis Assay for DOC, maximum tolerated concentration (MTC) filtered results only (AID 2283918; active = hit-call score of the fitted dose curve at least 0.9, where 1 is the maximum; inactive = score below 0.9); conditions: actives raise or lower the signal
# Outline: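 H295R cells prestimulated 48 h with 10 uM forskolin, then exposed 48 h to test chemical (0.1% DMSO final). Medium 11-deoxycorticosterone extracted with MTBE, quantified by HPLC-MS/MS; bidirectional fit versus DMSO, concentrations not MTC-filtered.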
# [7] = CEETOX_H295R_ESTRADIOL_noMTC: CeeTox H295R High-throughput Steroidogenesis Assay for Estradiol, maximum tolerated concentration (MTC) filtered results only (AID 2283919; active = hit-call score of the fitted dose curve at least 0.9, where 1 is the maximum; inactive = score below 0.9); conditions: actives raise or lower the signal
# Outline: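 Readout: dansyl-derivatized estradiol quantified by LC-MS/MS in medium from H295R cells dosed 48 h (0.1% DMSO) following 48 h forskolin (10 uM) prestimulation. Gain or loss of signal fitted against DMSO; no MTC filtering applied.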
# [8] = CEETOX_H295R_PROG_noMTC: CeeTox H295R High-throughput Steroidogenesis Assay for Progesterone (PROG), maximum tolerated concentration (MTC) filtered results only (AID 2283920; active = hit-call score of the fitted dose curve at least 0.9, where 1 is the maximum; inactive = score below 0.9); conditions: actives raise or lower the signal
# Outline: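 Progesterone synthesis in the human adrenal line H295R is measured by HPLC-MS/MS after 48 h chemical exposure following 48 h forskolin (10 uM) stimulation. Activity in either direction is fitted relative to DMSO.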
# [9] = CEETOX_H295R_ESTRONE_noMTC: CeeTox H295R High-throughput Steroidogenesis Assay for Estrone, maximum tolerated concentration (MTC) filtered results only (AID 2283921; active = hit-call score of the fitted dose curve at least 0.9, where 1 is the maximum; inactive = score below 0.9); conditions: actives raise or lower the signal
# Outline: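 Estrone in spent medium, quantified by tandem MS following dansyl chloride derivatization, after 48 h chemical exposure (0.1% DMSO) of forskolin-prestimulated (10 uM, 48 h) H295R cells; concentrations not MTC-filtered, bidirectional fit against DMSO.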
# [10] = TOX21_PR_BLA_Followup_Agonist_viability: Viability Assessment in the Tox21 HEK293 Progesterone Receptor (PR) Agonism Beta-lactamase Follow-Up Assay (AID 2283935);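 note: signal loss means lower viability so actives are cytotoxic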
# Outline: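 Luminescent ATP quantitation (CellTiter-Glo, 30 min, room temperature) in the same wells as the beta-lactamase read, on PR-UAS-bla HEK293T cells exposed to compound for 16 hr at 37C in 2% charcoal-stripped serum.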
# [11] = TOX21_PR_BLA_Followup_Antagonist_viability: Viability Assessment in the Tox21 HEK293 Progesterone Receptor (PR) Antagonism Beta-lactamase Follow-Up Assay (AID 2283936);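 note: cells exposed to compound with R5020 agonist for 16 h; hits lower the luminescence signal meaning cytotoxicity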
# Outline: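 PR-UAS-bla HEK293T cells in medium with 2% charcoal-stripped FBS were treated with compounds plus R5020 for 16 hr at 37C. After the beta-lactamase read, CellTiter-Glo was added to the same wells and luminescence read after 30 min at room temperature.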
# [12] = target: PGR (gene 5241) (UniProt P06401); assay: TOX21_PR_LUC_Followup_Antagonist: Tox21 HEK293 Progesterone Receptor (PR) Antagonism Luciferase Follow-Up Assay (AID 2283938);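 note: curve fitted upward as signal gain over DMSO baseline despite antagonist label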
# Outline: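 A follow-up to the PR bla screen using HEK293-PR-A-luc cells, multiplexed with cell viability to flag cytotoxicity. Reporter luminescence after 16 h compound exposure was analysed relative to DMSO.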
# [13] = TOX21_PR_LUC_Followup_Antagonist_viability: Viability Assessment in the Tox21 HEK293 Progesterone Receptor (PR) Antagonism Luciferase Follow-Up Assay (AID 2283940)
# Outline: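 Read-out: CellTiter-Glo ATP luminescence, loss of signal taken as reduced viability. Cells: HEK293-PR-A-luc, 3,000/well, 5 h settling, then 16 h compound exposure at 37C, 0% CO2.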
# [14] = TOX21_PR_LUC_Followup_Agonist_viability: Viability Assessment in the Tox21 HEK293 Progesterone Receptor (PR) Agonism Luciferase Follow-Up Assay (AID 2283941);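 note: loss of signal means cytotoxicity so actives lower viability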
# Outline: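 Cytotoxicity counter-screen: ATP content by CellTiter-Glo luminescence, loss of signal = reduced viability. HEK293-PR-A-luc, 3,000 cells/well, compound exposure 16 h, 37C.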
# [15] = CEETOX_H295R_TESTO_noMTC: CeeTox H295R High-throughput Steroidogenesis Assay for Testosterone (TESTO), maximum tolerated concentration (MTC) filtered results only (AID 2283924; active = hit-call score of the fitted dose curve at least 0.9, where 1 is the maximum; inactive = score below 0.9); conditions: actives raise or lower the signal
# Outline: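 Medium testosterone, measured by HPLC-MS/MS after liquid-liquid extraction, was fitted in both directions relative to DMSO without MTC filtering. Adrenal H295R cells received 48 h chemical exposure (0.1% DMSO final) after 48 h forskolin (10 uM) prestimulation; viability by MTT.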
# [16] = target: PGR (gene 5241) (UniProt P06401); assay: TOX21_PR_LUC_Followup_Agonist: Tox21 HEK293 Progesterone Receptor (PR) Agonism Luciferase Follow-Up Assay (AID 2283937; active = hit-call score of the fitted dose curve at least 0.9, where 1 is the maximum; inactive = score below 0.9)
# Outline: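 Luminescence read-out (ONE-Glo, 30 min at room temperature) of PR-driven luciferase in HEK293-PR-A-luc cells after 16 h compound exposure at 37C; gain of signal fitted relative to DMSO baseline.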
# Chain of PGR (gene 5241) (P06401 whole entry, looked up): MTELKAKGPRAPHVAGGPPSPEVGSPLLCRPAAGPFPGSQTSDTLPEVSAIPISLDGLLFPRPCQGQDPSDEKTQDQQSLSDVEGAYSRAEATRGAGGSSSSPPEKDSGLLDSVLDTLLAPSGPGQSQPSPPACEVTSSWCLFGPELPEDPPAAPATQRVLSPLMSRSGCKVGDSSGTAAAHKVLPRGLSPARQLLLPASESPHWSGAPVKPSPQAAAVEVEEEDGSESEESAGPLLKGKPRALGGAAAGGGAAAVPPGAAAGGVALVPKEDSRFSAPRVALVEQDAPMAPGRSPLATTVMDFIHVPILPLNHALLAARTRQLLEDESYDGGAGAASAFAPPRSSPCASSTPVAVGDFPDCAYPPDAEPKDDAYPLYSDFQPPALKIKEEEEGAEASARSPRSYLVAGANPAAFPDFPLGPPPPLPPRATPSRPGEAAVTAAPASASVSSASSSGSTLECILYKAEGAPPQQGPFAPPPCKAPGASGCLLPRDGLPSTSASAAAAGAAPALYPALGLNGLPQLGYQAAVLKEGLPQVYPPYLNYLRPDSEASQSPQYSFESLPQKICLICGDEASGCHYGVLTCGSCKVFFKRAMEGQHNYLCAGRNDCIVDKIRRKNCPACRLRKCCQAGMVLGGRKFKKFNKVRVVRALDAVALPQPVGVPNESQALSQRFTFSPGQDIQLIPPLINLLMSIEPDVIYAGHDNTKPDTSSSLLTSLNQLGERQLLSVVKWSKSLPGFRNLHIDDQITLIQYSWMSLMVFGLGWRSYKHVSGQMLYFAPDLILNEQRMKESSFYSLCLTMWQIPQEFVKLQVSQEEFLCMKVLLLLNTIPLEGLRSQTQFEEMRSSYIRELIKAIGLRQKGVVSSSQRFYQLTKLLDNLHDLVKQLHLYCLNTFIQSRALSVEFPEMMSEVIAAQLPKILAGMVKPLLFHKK
# Chain of THRB (gene 7068) (P10828 whole entry, looked up, the tested form may be a part): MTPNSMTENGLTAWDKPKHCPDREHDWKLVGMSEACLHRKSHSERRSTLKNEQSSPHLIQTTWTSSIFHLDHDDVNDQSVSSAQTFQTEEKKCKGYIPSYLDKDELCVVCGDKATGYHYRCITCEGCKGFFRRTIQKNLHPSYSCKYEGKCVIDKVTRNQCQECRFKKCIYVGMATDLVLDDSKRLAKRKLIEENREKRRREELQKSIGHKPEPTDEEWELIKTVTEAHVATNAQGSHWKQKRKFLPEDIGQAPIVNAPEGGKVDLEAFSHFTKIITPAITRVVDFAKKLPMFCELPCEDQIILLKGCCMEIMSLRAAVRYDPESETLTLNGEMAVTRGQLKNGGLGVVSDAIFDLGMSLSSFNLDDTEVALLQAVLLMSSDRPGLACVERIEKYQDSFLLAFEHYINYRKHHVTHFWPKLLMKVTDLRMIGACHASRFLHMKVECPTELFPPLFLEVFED
# Chain of THRA (gene 7067) (P10827 whole entry, looked up, the tested form may be a part): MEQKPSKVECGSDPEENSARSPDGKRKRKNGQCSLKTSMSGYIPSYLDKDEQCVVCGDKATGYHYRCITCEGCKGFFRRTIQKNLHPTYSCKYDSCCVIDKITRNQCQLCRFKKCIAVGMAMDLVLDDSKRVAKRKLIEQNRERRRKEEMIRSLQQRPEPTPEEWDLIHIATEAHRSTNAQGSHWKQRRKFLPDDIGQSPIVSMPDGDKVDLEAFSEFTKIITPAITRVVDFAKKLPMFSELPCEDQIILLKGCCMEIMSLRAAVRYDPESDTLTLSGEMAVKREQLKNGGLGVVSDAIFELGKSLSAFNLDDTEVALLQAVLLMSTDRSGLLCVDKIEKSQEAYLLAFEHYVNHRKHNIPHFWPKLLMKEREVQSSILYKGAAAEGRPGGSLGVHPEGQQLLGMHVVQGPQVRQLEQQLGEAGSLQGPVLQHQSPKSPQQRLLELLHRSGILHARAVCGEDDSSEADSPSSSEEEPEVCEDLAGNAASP
smiles,measurement,setting,value
CC(C)(c1ccccc1)c1ccc(O)c(C(C)(C)c2ccccc2)c1,outcome,[1],inactive
same,outcome,[2],inactive
same,outcome,[3],inactive
same,outcome,[4],inactive
same,outcome,[5],inactive
Cn1sc(Cl)cc1=O,outcome,[6],inactive
same,outcome,[7],inactive
same,outcome,[8],inactive
same,outcome,[9],inactive
O=C(OC1CCCCC1)c1ccccc1C(=O)OC1CCCCC1,AC50,[6],13.5 µM (active)
same,outcome,[8],inactive
CC1(C)CCC(Cc2ccc(Cl)cc2)C1(O)Cn1cncn1 (stereo not given),outcome,[10],inactive
same,outcome,[11],inactive
same,AC50,[12],21.6 µM (active)
same,outcome,[13],inactive
same,outcome,[14],inactive
C[C@H]1CCCC(=O)CCC/C=C/c2cc(O)cc(O)c2C(=O)O1,outcome,[7],inactive
same,AC50,[8],3.94 µM (active)
same,AC50,[9],36.3 µM (active)
same,AC50,[15],82.8 µM (active)
same,outcome,[10],inactive
same,outcome,[11],inactive
same,outcome,[16],inactive
same,outcome,[12],inactive
same,outcome,[13],inactive
same,outcome,[14],inactive
Nc1ccc(-c2ccc(N)c(Cl)c2)cc1Cl,outcome,[10],inactive
same,outcome,[11],inactive
same,AC50,[12],6.09 µM (active)
same,outcome,[13],inactive
same,outcome,[14],inactive
C[C@]12CCC(=O)C[C@@H]1CC[C@@H]1[C@@H]2CC[C@]2(C)[C@@H](O)CC[C@@H]12,outcome,[10],inactive
same,outcome,[11],inactive
same,outcome,[13],inactive
same,outcome,[14],inactive
CCC1(c2ccc(N)cc2)CCC(=O)NC1=O (stereo not given),outcome,[6],inactive
same,outcome,[8],inactive
same,outcome,[15],inactive
ClC(Cl)=C(Cl)C(Cl)=C(Cl)Cl,outcome,[6],inactive
same,outcome,[8],inactive
